In PubChem BioAssay (NCI):
About 83,000 compounds went through this panel and 20% of them were active in at least one assay; those are over-represented in the sample as a whole.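 Results are percent growth after 48 hours of single-concentration exposure. 100 means growth as in untreated cells, lower positive values show inhibition; negative values down to -100 show cell death.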 Active and inactive are the calls of the source. The calls were made as follows: active = growth percent below 10; inactive = the rest.

Legend:
Assay in all cases: NCI-60 one-dose screen, 48 h (100 = growth as untreated, 0 = no growth, -100 = all killed)
[1] = system: NCI-H23 lung; details: 10 µM unless noted
[2] = system: NCI-H226 lung; details: 10 µM unless noted
[3] = system: NCI-H322M lung; details: 10 µM unless noted
[4] = system: HOP-62 NSCLC; details: 10 µM unless noted
[5] = system: HOP-92 NSCLC; details: 10 µM
[6] = system: NCI-H522 lung; details: 10 µM
[7] = system: A549/ATCC NSCLC; details: 10 µM unless noted
[8] = system: 786-0 renal; details: 10 µM unless noted
[9] = system: COLO 205 colon; details: 10 µM unless noted
[10] = system: DU-145 prostate; details: 10 µM unless noted
[11] = system: K-562 leukemia; details: 10 µM unless noted
[12] = system: MALME-3M melanoma; details: 10 µM unless noted
[13] = system: MDA-MB-231 breast; details: 10 µM unless noted
[14] = system: RXF 393 renal; details: 10 µM unless noted
[15] = system: SF-268 CNS; details: 10 µM unless noted
[16] = system: SF-295 CNS; details: 10 µM unless noted
[17] = system: SF-539 CNS; details: 10 µM unless noted
[18] = system: UACC-257 melanoma; details: 10 µM unless noted
[19] = system: NCI-H460 lung; details: 10 µM unless noted
[20] = system: M14 melanoma; details: 10 µM unless noted

Measured: growth

CCCC(=O)Nc1ccccc1C(=O)O
inactive: [1] 86.6% | [2] 101% | [3] 107% | [4] 96.9% | [5] 95.7% | [6] 90.7% | [7] 94.3% | [8] 112% | [9] 97% | [10] 97.6% | [11] 104% | [12] 106% | [13] 123% | [14] 93.7% | [15] 92.4% | [16] 93.9% | [17] 102% | [18] 85.2%

Cc1c(C(N)=O)sc2c1c(=O)n(Cc1ccccc1)c1nnc(S(C)(=O)=O)n21
inactive: [1] 97.1% | [2] 96.2% | [3] 107% | [4] 78.8% | [19] 91.3% | [7] 102% | [8] 108% | [9] 93.8% | [10] 101% | [12] 92.4% | [13] 101% | [14] 49.3% | [15] 96.7% | [16] 89.4% | [18] 80.8% | [20] 76%

C[C@]12C=CC(=O)C=C1[C@@H](F)C[C@@H]1[C@@H]2[C@@H](O)C[C@@]2(C)[C@H]1CC[C@]2(O)C(=O)CO
inactive: [1] 106% | [2] 90.6% | [3] 113% | [4] 104% | [5] 57.5% | [6] 118% | [7] 63.5% | [8] 108% | [9] 106% | [10] 95.1% | [11] 125% | [12] 81.8% | [13] 80.6% | [14] 126% | [15] 96.9% | [16] 123% | [17] 96.1% | [18] 96.1% | [20] 92.5%

Cc1ccc(C(=O)C(Br)C(Br)c2ccccc2)cc1 (stereo not drawn)
inactive: [1] 114% | [2] 92.8% | [3] 95% | [4] 115% | [19] 101% | [8] 99.4% | [9] 52.8% | [10] 85.9% | [11] 50.9% | [12] 88.3% | [13] 99.9% | [14] 79.3% | [15] 95.7% | [16] 97.9% | [17] 100% | [20] 101%

COc1ccc(/C(=C(\c2ccccc2)[N+](=O)[O-])c2ccc(OCCN3CCCC3)cc2)cc1
active: [9] 8.89% | [12] -7.32% | [18] -26.1% | [20] -73.4%
inactive: [1] 74.9% | [2] 72.8% | [3] 87.2% | [4] 94.1% | [5] 59.5% | [6] 83.7% | [7] 78.4% | [8] 15.2% | [10] 89.3% | [11] 13.7% | [13] 55% | [14] 25% | [15] 84.4% | [16] 31.9% | [17] 28.6%

CC[C@@H](C)/C=C(C)/C=C/C(=O)c1c(O)c(-c2ccc(OC(=O)[C@@]34CC[C@@](C)(C(=O)O3)C4(C)C)cc2)cn(O)c1=O
inactive: [1] 21.8% | [2] 36.8% | [4] 21% | [7] 43.6% | [9] 112% | [10] 10.8% | [13] 36.7% | [14] 31.6% | [17] 16.7%
active: [3] -4.05% | [19] -7.48% | [8] -31.8% | [15] -1.52% | [16] -9.51% | [18] 2.75% | [20] -35.8%

CCN(CC)CCOC(=O)c1cccnc1
inactive: [1] 95.8% | [2] 90.3% | [3] 100% | [4] 94.6% | [19] 101% | [8] 99.8% | [9] 119% | [10] 109% | [11] 92.7% | [12] 91.3% | [13] 105% | [14] 103% | [15] 102% | [16] 101% | [17] 102% | [20] 102%

O=C(CN1CCN(c2cccc(Cl)c2)CC1)N1CCN(c2nnc(-c3ccc(Cl)cc3)c(-c3ccc(Cl)cc3)n2)CC1
inactive: [1] 87.7% | [2] 76.7% | [3] 77.8% | [4] 116% | [19] 76.5% | [8] 91.2% | [9] 82.8% | [10] 94.8% | [11] 38.8% | [12] 105% | [13] 86.8% | [15] 89.8% | [16] 84.3% | [17] 74.4% | [20] 106%

COc1cc(-c2nc(/C=C3/C(=O)Nc4ccccc43)c3ccccn23)cc(OC)c1OC
inactive: [1] 47.7% | [2] 82.5% | [3] 113% | [4] 87.4% | [19] 66.4% | [7] 77% | [8] 71.9% | [9] 75.1% | [11] 52.2% | [12] 74.4% | [13] 40.7% | [14] 76.2% | [15] 47% | [16] 92% | [17] 83.6% | [18] 70.8% | [20] 77.6%

Oc1ccc(N=Nc2ccc(N=Nc3ccccc3)cc2)cc1
active: [6] -15.1% | [7] 9.84% | [11] -7.03% | [16] 8.6% | [17] 2.09%
inactive: [1] 59.9% | [2] 57% | [3] 49.7% | [4] 59.3% | [5] 79.8% | [8] 38.3% | [9] 84.8% | [10] 49.3% | [12] 111% | [13] 54.7% | [14] 98.2% | [15] 36.9% | [18] 53% | [20] 26.7%

CCN(CC)CCNc1ncnc2c1cnn2-c1ccc(Cl)cc1
inactive: [1] 76.5% | [2] 100% | [3] 92.8% | [4] 114% | [19] 85% | [8] 106% | [9] 15.9% | [10] 94.5% | [11] 45% | [12] 88.9% | [13] 61.1% | [15] 81.7% | [16] 85.7% | [17] 70%

CC(C)(C)C(=O)OCOP(=O)(OCOC(=O)C(C)(C)C)C1CC(O)N(O)C1=O (stereo not drawn)
active: [6] 8.02% | [14] 1.26%
inactive: [1] 21% | [2] 71.6% | [3] 30.5% | [4] 35.7% | [5] 28.2% | [7] 64.3% | [8] 14.5% | [9] 45% | [10] 44.4% | [11] 15.2% | [12] 41.2% | [13] 42.7% | [15] 13.3% | [16] 67% | [17] 39.3% | [18] 63.1% | [20] 55.6%

O=C(Nc1ccc(Cl)c(Cl)c1)O/N=C\c1c(Cl)ccc([N+](=O)[O-])c1Cl
inactive: [1] 27% | [2] 58.4% | [3] 11.6% | [7] 45.5% | [16] 83.9% | [20] 32%
active: [4] -86.3% | [5] 6.84% | [6] -90.4% | [8] 5.13% | [9] -83.3% | [10] -82.5% | [11] -7.08% | [12] -44.9% | [13] -59.7% | [14] -45.1% | [15] -4.9% | [17] 4.51% | [18] -49.2%

OCCN1CCCN(CCCN2c3ccccc3Sc3ccc(C(F)(F)F)cc32)CC1
inactive: [1] 68.8% | [2] 92.7% | [3] 73.6% | [4] 74.8% | [19] 40.7% | [8] 65.1% | [10] 78.8% | [12] 44.5% | [13] 64.9% | [14] 47% | [15] 64.9% | [16] 31% | [17] 67.2%
active: [9] -81.8% | [11] 2.61% | [20] 7.54%

O=C(NC(=S)NNC(=S)NNc1ccccc1)c1ccccc1
active: [11] 9.51% | [16] 6.98%
inactive: [1] 25.9% | [2] 40.6% | [3] 68.2% | [4] 43% | [19] 13.2% | [8] 67.7% | [9] 81% | [10] 98% | [12] 25.5% | [13] 78.2% | [14] 62.8% | [15] 59.5% | [17] 25.5% | [20] 71.7%

CCCCCCCCCCCCCCCCCC(=O)Nc1ccc(O)cc1
active: [17] -16%
inactive: [1] 98.7% | [2] 102% | [3] 97% | [4] 91.4% | [19] 100% | [8] 79% | [9] 93% | [10] 103% | [11] 96.6% | [12] 94.1% | [13] 86.3% | [14] 99.6% | [15] 84.2% | [16] 106% | [20] 103%

CC[n+]1c(C)ccc2cc(C)ccc21
inactive: [1] 96% | [2] 93.6% | [3] 111% | [4] 97.5% | [19] 110% | [7] 75.3% | [9] 101% | [10] 126% | [11] 91.2% | [12] 131% | [13] 91.7% | [14] 111% | [15] 102% | [16] 119% | [17] 110% | [18] 105%

CCCCN(CCCC)c1ccc(C(=O)O)cc1
inactive: [1] 98.1% | [2] 99.5% | [3] 98.4% | [4] 98% | [19] 104% | [8] 99.4% | [9] 98.8% | [10] 101% | [11] 107% | [12] 74% | [13] 120% | [14] 105% | [15] 101% | [16] 97.7% | [17] 109% | [20] 103%
